# PLK1 PBD block – PLK1 (human) polo-box domain binding inhibition; P53350; AID 720504; 360,000 tested, 2.8% active; Potency, µM, without a hit: max response, negative = inhibition, hits mostly inhibitors; Plk1 PBD binding of FITC phosphopeptide, fluorescence polarization; further: series mostly up to about 57 µM; on the % scale 0 is the no-effect control and ±100 the full control effect; nearly all actives have a fitted effect of over 65% in size
# Sfp inh – inhibitors of Bacillus subtilis Sfp phosphopantetheinyl transferase. Q9F4F7. Biochemical Sfp PPTase activity, qHTS. Potency, µM, without a hit: largest response in the series, negative = inhibition, most hits filed as inhibitors. 310,000 tested, 3.5% active. AID 1490;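 further: the enzyme is Sfp with the accession as filed and its product quenches rhodamine fluorescence; 0% = enzyme reaction without inhibitor and -100% = no enzyme wells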
#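 Sfp 15 nM + cpd, 15 min RT; start w/ rhodamine-CoA 5 uM, BHQ-2-YbbR 12.5 uM (final); 50 mM Hepes pH 7.6, 10 mM MgCl2, 0.01% NP-40, 0.01% BSA; read 525/598 nm at 0 and 30 min.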
# JMJD2A Tudor inh – inhibitors of human JMJD2A Tudor domain. Potency, µM (doses to about 114 µM), for inactives: at the highest dose activity change, negative = inhibition, most hits filed as inhibitors. AlphaScreen JMJD2A-Tudor / H3K4me3 peptide binding. 390,000 tested, 4.4% active. AID 504339. O75164; further: on the % scale 0 is the no-effect control and ±100 the full control effect; nearly all actives have a fitted effect of over 50% in size
# HP1b chromo inh – blocks HP1-beta chromodomain binding to methylated histone tails | Potency, µM (highest dose often 114 µM), for inactives: at the top dose activity change, negative = inhibition, most hits filed as inhibitors | AlphaScreen HP1-beta / biotin-H3K9me3 peptide binding | 390,000 tested, 0.56% active | P83916; further: nearly all actives have a fitted effect of over 70% in size
#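 HP1-beta protein (50 nM final) preincubated 30 min at room temperature with biotinylated H3(1-18)K9me3 peptide (50 nM) in PBS pH 7.4, 0.01% Tween-20, then compound added for 30 min. AlphaScreen streptavidin donor/nickel chelate acceptor beads (10 ug/mL final), 30 min dark, luminescence read.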
# G9a block – inhibitors of human histone lysine methyltransferase G9a. Q96KQ7. G9a H3K9 monomethylation, AlphaScreen, 2 h. Potency, µM (highest dose often 102 µM), without a hit: at the top dose activity, negative = inhibition, usual class: inhibitors. 350,000 tested, 8.8% active; further: on the % scale 0 is the no-effect control and ±100 the full control effect; nearly all actives have a fitted effect of over 75% in size
#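 AlphaScreen read-out: biotin-H3K9 peptide (500 nM) methylation by 20 nM enzyme with 20 uM SAM, 2 h at room temperature after 15 min compound preincubation; anti-monomethyl H3K9 antibody plus donor/acceptor beads, 10 min dark.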
# BAZ2B inh – inhibitors of human BAZ2B bromodomain; Q9UIF8; AlphaScreen BAZ2B-H3K14Ac peptide displacement; Potency, µM (doses to about 114 µM), without a hit: at the top dose activity change, negative = inhibition, hits mostly inhibitors; 360,000 tested, 4.4% active; AID 504333; further: on the % scale 0 is the no-effect control and ±100 the full control effect; nearly all actives have a fitted effect of over 60% in size
#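 Protein-peptide AlphaScreen: BAZ2B 50 nM, b-H3K14Ac 50 nM, 1x PBS pH 7.4 + 0.01% Tween-20. Preincubation 30 min RT; cpd 30 min RT (top 110 uM); beads 20 min RT, light-protected.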
# Starred values were filed as active, the others as inactive; u = inconclusive; x = no result shown; [ ] = remark or other dose. A selection: hits, their analogues and other compounds. The true share with any hit is near 12%. The call rests on the fitted dose curve; in most records, active means well fitted curve in the direction sought with a large enough effect; inconclusive means small, poorly fitted or top-dose-only effect, or another doubt; inactive means no such curve, though single readings can be large; an effect the other way counts as inactive or inconclusive. Potency means the concentration at half of the fitted maximal effect.
SMILES,PLK1 PBD block,Sfp inh,JMJD2A Tudor inh,HP1b chromo inh,G9a block,BAZ2B inh
COc1ccc(Nc2cc(C(=O)NCc3ccco3)c3ccccc3n2)c(OC)c1,-10%,-11%,u,-24%,u,50µM*
CC(C)n1cc(/C=C2\NC(=O)N(c3cccc(Cl)c3)C2=O)c2ccccc21,0%,-4%,-11%,16%,u,-14%
CCOC(=O)c1ccccc1NC(=O)CN(c1ccccc1OC)S(=O)(=O)c1ccc(C)cc1,x,x,u,48%,-9%[59 µM],-2%
O=C(Cc1c[nH]c2ccccc12)NCc1ccc(Cl)cc1Cl,30µM*,0%,u,-22%,1%[59 µM],-37%
O=C(CN(C1CCCCC1)S(=O)(=O)c1ccc(F)cc1)NCC1CCCO1 (stereo unspecified),30µM*,x,25µM*,u,x,x
O=C(/C=C/c1ccccc1Cl)Nc1ccc2c(c1)C(=O)NC2=O,u,-13%,u,u,25µM*,71µM*
CCc1cc(-c2n[nH]c(=S)n2C(C)c2ccccc2)cs1 (stereo unspecified),-12%,-19%,-35%,20%,10µM*,6%
O=C(NCc1cccc(Cl)c1)c1cccn1-c1nnc(N2CCCC2)s1,x,x,-20%,14%,-9%[59 µM],-9%
CCOc1ccc(S(=O)(=O)NNS(=O)(=O)c2ccc(C)cc2C)cc1,-15%,79µM*,-18%,43%,3.5µM*,-24%
COCCn1c(-c2ccccc2)nc2oc3cc(OC)ccc3c(=O)c2c1=O,-7%,25%,-12%,15%,61%[59 µM],-20%
Cc1ccc(CNC(=O)N2CCN(c3ccc(C)cc3)CC2)cc1,-26%,8%,-17%,9%,u,-35%
CCn1nc(C(=O)OCC(=O)NCC(C)C)c2ccccc2c1=O,-4%,15%,-12%,15%,-6%,-12%
Cc1ccsc1CCN1C(=O)N(c2ccccc2)C(=O)C1CC(=O)Nc1ccc(Cl)cc1 (stereo unspecified),x,x,-17%,27%,-35%[59 µM],-13%
CNc1ccccc1,-6%,x,-5%,20%,9%[0.501 µM],-4%
CCN1C(=NCCOC)N[C@@H](c2ccccc2)[C@H](C(=O)OC)[C@H]1C,-15%,3%,-17%,16%,-11%[12.7 µM],50µM*
COc1ccc(S(=O)(=O)NCC(=O)N(CC(=O)NCc2ccco2)Cc2ccc(F)cc2)cc1,-1%,17%,0%,16%,0%,-11%
Cc1ccc2c(CN(C)Cc3ccc(OC(F)F)cc3)cc(=O)oc2c1C,-8%,10%,4%,66%,48%,6%
COc1ccc(OC)c(C(=O)CSc2nnc(Cc3cccs3)n2C)c1,-5%,45µM*,-6%,38%,-16%[59 µM],8%
Cc1cc(Cl)ccc1NNC(=O)CCc1ccccc1,-2%,6%,-13%,17%,28µM*,-17%
Cc1c(C(=O)O/N=C(\N)c2ccccn2)cccc1[N+](=O)[O-],0%,7%,11µM*,1%,32µM*,-27%
Cc1ccc([N+](=O)[O-])cc1-c1[nH]c(-c2ccc(O)c(O)c2)nc1-c1ccccc1,-1%,2%,40µM*,-43%,u,28µM*
Fc1ccc(CSc2nnc(-c3cccnc3)n2Cc2ccco2)cc1,-16%,40µM*,-18%,9%,50µM*,4%
C=CCn1c(C(CC(C)C)CC(C)O)n[nH]c1=S (stereo unspecified),-23%,-13%,8.9µM*,-23%,28µM*,-1%
CCn1c(CNC(=O)c2ccc(OC)c(OC)c2)nnc1SCC(=O)c1ccc(OC)cc1,u,-14%,-4%[11.4 µM],-13%,11µM*,-4%
COCCOC(=O)C1=C(C)NC(=O)NC1c1ccc(-c2ccc(F)cc2)o1 (stereo unspecified),2%,-16%,-35%,-11%,50µM*,-32%
Cn1c(CC(=O)Nc2ccc(Cl)c(Cl)c2)n[nH]c1=S,-8%,-24%,-11%,12%,14µM*,-2%
O=C(NCc1cccc(C(F)(F)F)c1)c1c[nH]c(=O)s1,-7%,x,x,x,x,x
CC1(C(=O)O)COC(c2ccc([N+](=O)[O-])cc2)OC1 (stereo unspecified),-5%,11%,-1%,19%,8%,-5%

# Compound activity: PubChem, National Center for Advancing Translational Sciences (NCATS)
